From the supplement of paper PMC13380429

System: Vero E6 infected with SARS-CoV-2
Experiment: inhibition of SARS-CoV-2 cytopathic effect; higher = more antiviral protection, active = above 15
Conditions: 48 h

Measured: inhibition of SARS-CoV-2 cytopathic effect

NS(=O)(=O)C#Cc1ccccc1 [pifithrin-mu]
inactive: 1 nM 2.15% | 8.33 nM 5.91% | 100 nM 2.87% | 833.33 nM 4.85%
active: 10000 nM 22.5%

COC(=O)N[C@H](C(=O)N[C@@H](Cc1ccccc1)[C@@H](O)CN(Cc1ccc(-c2ccccn2)cc1)NC(=O)[C@@H](NC(=O)OC)C(C)(C)C)C(C)(C)C [atazanavir]
inactive: 1 nM -1.78% | 8.33 nM 2.1% | 100 nM 1.84% | 833.33 nM -0.5% | 10000 nM -0.09%

CC(=O)N[C@@H](Cc1c[nH]c2ccccc12)C(=O)OCc1cc(C(F)(F)F)cc(C(F)(F)F)c1
inactive: 1 nM 0.3% | 8.33 nM 1.3% | 100 nM 2.32% | 833.33 nM 1.61% | 10000 nM 4%

NCC(O)c1ccc(O)cc1 (stereo not given) [octopamine]
inactive: 1 nM -3.66% | 8.33 nM -1.96% | 100 nM -2.91% | 833.33 nM -4.12% | 10000 nM 0.96%

COc1ccc(Br)cc1S(=O)(=O)NC(=O)/C=C/c1ccccc1Cc1ccc2ccccc2c1
inactive: 1 nM 1.22% | 8.33 nM 1.19% | 100 nM 1.93% | 833.33 nM 3.35% | 10000 nM -0.51%

CCOc1cc(C=O)ccc1O [ethyl-vanillin]
inactive: 1 nM -2.26% | 8.33 nM 2.03% | 100 nM -1.95% | 833.33 nM -0.96% | 10000 nM -1.21%

CC(N)Cc1c[nH]c2ccc(OCc3cccs3)cc12 (stereo not given)
inactive: 1 nM 0.71% | 8.33 nM -0.24% | 100 nM 0.67% | 833.33 nM -1.65% | 10000 nM -3.56%

[O-][n+]1cccc(CO)c1 [mepiroxol]
inactive: 1 nM 0.82% | 8.33 nM -0.73% | 100 nM 2.65% | 833.33 nM -0.59% | 10000 nM 2.31%

Cc1cc(OCCCS(C)(=O)=O)cc(C)c1-c1cccc(COc2ccc3c(c2)OC[C@H]3CC(=O)O)c1
inactive: 1 nM -1.83% | 8.33 nM 0.64% | 100 nM -0.31% | 833.33 nM 3.74% | 10000 nM 2.41%

c1cc(OCCN2CCCCC2)cc(-c2n[nH]c3ccc(-c4nnc[nH]4)cc23)c1
inactive: 1 nM -0.48% | 8.33 nM -0.97% | 100 nM -0.96% | 833.33 nM 3.62% | 10000 nM 3.74%

O=C(O)c1ccc(-c2c[nH]c3ncc(-c4ccccc4)cc23)cc1C1CCCC1
inactive: 1 nM 4.37% | 8.33 nM 5.26% | 100 nM 0.74% | 833.33 nM 1.88% | 10000 nM -0.09%

Nc1ccccc1S(N)(=O)=O [2-aminobenzenesulfonamide]
inactive: 1 nM 0.91% | 8.33 nM 2.45% | 100 nM 3.94% | 833.33 nM 3.53% | 10000 nM -0.71%

Cc1ncc(CO)c(/C=N/NC(=O)c2ccncc2)c1O [pyridoxal-isonicotinoyl-hydrazone]
inactive: 1 nM 3.14% | 8.33 nM -0.89% | 100 nM -0.41% | 833.33 nM 0.28% | 10000 nM -0.54%

N[C@@H]1c2cccnc2[C@H](OC(=O)N2CCC(n3c(=O)[nH]c4ncccc43)CC2)CC[C@H]1c1cccc(F)c1F [rimegepant]
inactive: 1 nM -0.34% | 8.33 nM 1.65% | 100 nM -0.46% | 833.33 nM -1.15% | 10000 nM 0.55%

CCCCCCCCCCCCCCCC(=O)O[C@@H]1[C@@H](O)[C@@H](O)[C@@H]([C@H](NC(=O)[C@@H]2C[C@@H](CCC)CN2C)[C@H](C)Cl)O[C@@H]1SC [clindamycin-palmitate]
inactive: 1 nM -0.87% | 8.33 nM -2.61% | 100 nM -3.02% | 833.33 nM -0.74% | 10000 nM -3.94%

O=C(Nc1ccccc1C(=O)Nc1ccc(CCO)cc1)c1ccc([N+](=O)[O-])cc1
inactive: 1 nM -0.75% | 8.33 nM 0.23% | 100 nM -1.82% | 833.33 nM -1.34% | 10000 nM -1.2%

CN1[C@H]2C[C@H](OC(=O)[C@H](CO)c3ccccc3)C[C@@H]1[C@@H](O)C2 [anisodamine]
inactive: 1 nM 1.04% | 8.33 nM 2.56% | 100 nM 3.99% | 833.33 nM 5.76% | 10000 nM 3.66%

CN[C@@H](C)C(=O)N[C@H](C(=O)N1CCC[C@H]1c1nc(C(=O)c2ccc(F)cc2)cs1)C1CCCCC1
inactive: 1 nM 1.96% | 8.33 nM 2.97% | 100 nM 0.97% | 833.33 nM -3.07% | 10000 nM -4.24%

O=C(Oc1cc(S(=O)(=O)c2ccccc2)ccc1[N+](=O)[O-])c1ccc(Cl)cc1
inactive: 1 nM 0.83% | 8.33 nM 0.6% | 100 nM -2.99% | 833.33 nM -0.23% | 10000 nM -0.09%

C[C@]12CC[C@@H]3c4ccc(OC(=O)N(CCCl)CCCl)cc4CC[C@H]3[C@@H]1CC[C@@H]2OP(=O)(O)O [estramustine-phosphate]
inactive: 1 nM -1.79% | 8.33 nM 0.03% | 100 nM -0.34% | 833.33 nM -1.57% | 10000 nM -2.26%

CCOC(=O)CSCCC1NC(C(=O)O)CS1 (stereo not given) [letosteine]
inactive: 1 nM -0.45% | 8.33 nM -0.54% | 100 nM 3.16% | 833.33 nM 2.53% | 10000 nM 5.67%

O=C(O)CSc1nnc(Br)n1-c1ccc(C2CC2)c2ccccc12 [lesinurad]
inactive: 1 nM -0.42% | 8.33 nM -0.65% | 100 nM 2.45% | 833.33 nM 0.63% | 10000 nM -2.06%

Cc1ccc(Cl)c(Nc2ccccc2C(=O)O)c1Cl [meclofenamic-acid]
inactive: 1 nM -0.6% | 8.33 nM 1.04% | 100 nM -1.96% | 833.33 nM 0.39% | 10000 nM -1.58%

CC(=O)c1ccc(NS(C)(=O)=O)c(Oc2ccc(F)cc2F)c1
inactive: 1 nM 4.46% | 8.33 nM 0.47% | 100 nM 0.56% | 833.33 nM 1.88% | 10000 nM 2.13%

N#CCC(=O)NN [cyacetacide]
inactive: 1 nM -3.1% | 8.33 nM 1.89% | 100 nM 6.23% | 833.33 nM 6.6% | 10000 nM 7.12%

Cc1cccc(NC(=O)c2ccc(C(F)(F)F)cc2C(=O)O)n1
inactive: 1 nM 0.74% | 8.33 nM 0.28% | 100 nM 1.41% | 833.33 nM 0.88% | 10000 nM 2.54%

Nc1ncnc2c1c(-c1cnc3[nH]ccc3c1)nn2C1CCCC1
inactive: 1 nM -1.07% | 8.33 nM -0.16% | 100 nM 0.41% | 833.33 nM -3.88% | 10000 nM -16.5%

CN(C)CCOC(c1ccccc1)c1ccccc1.Cn1c(=O)c2[nH]c(Cl)nc2n(C)c1=O [dimenhydrinate]
inactive: 1 nM 1.11% | 8.33 nM -2% | 100 nM 0.95% | 833.33 nM 0.58% | 10000 nM 0.68%

CN1CCCN=C1COC(=O)C(O)(c1ccccc1)C1CCCCC1 (stereo not given) [oxyphencyclimine]
inactive: 1 nM 2.48% | 8.33 nM 0.59% | 100 nM 0.28% | 833.33 nM 2.86% | 10000 nM -1.14%

COC(=O)C[C@](O)(CCC(C)(C)O)C(=O)O[C@@H]1C(OC)=C[C@]23CCCN2CCc2cc4c(cc2[C@H]13)OCO4 [harringtonine]
active: 833.33 nM 19.9%
inactive: 1 nM 1.51% | 8.33 nM 0.45% | 100 nM -10.7% | 10000 nM -9.74%

Cn1c(=O)c2[nH]c(Br)nc2n(C)c1=O [pamabrom]
inactive: 1 nM 1.59% | 8.33 nM 0.19% | 100 nM 1.39% | 833.33 nM 1.95% | 10000 nM -3.72%

C[C@H]1NC(=O)NC1=O [5-methylhydantoin-(D)]
inactive: 1 nM -0.22% | 8.33 nM -0.75% | 100 nM -0.63% | 833.33 nM -6.83% | 10000 nM 0.71%

NC(=O)Nc1cc(-c2cccc(F)c2)sc1C(=O)N[C@H]1CCCNC1
inactive: 1 nM -2.18% | 8.33 nM 0.53% | 100 nM -2.2% | 833.33 nM -4.24% | 10000 nM -19.5%

CC[N+](C)(CC)CCOC(=O)C1c2ccccc2Oc2ccccc21 [methantheline]
inactive: 1 nM 7.35% | 8.33 nM 3.87% | 100 nM 1.9% | 833.33 nM -0.21% | 10000 nM 3.41%

CCC(c1ccccc1)c1c(O)c2ccccc2oc1=O (stereo not given) [phenprocoumon]
inactive: 1 nM -0.55% | 8.33 nM 0.6% | 100 nM 1.1% | 833.33 nM -0.13% | 10000 nM -0.87%

CC[C@H](CC[C@@H](C)[C@H]1CC[C@H]2[C@@H]3CC=C4C[C@@H](O[C@@H]5O[C@H](CO)[C@@H](O)[C@H](O)[C@H]5O)CC[C@]4(C)[C@H]3CC[C@]12C)C(C)C [daucosterol]
inactive: 1 nM 0.22% | 8.33 nM -0.23% | 100 nM 0.27% | 833.33 nM 0.28% | 10000 nM -1.86%

NNCCc1ccccc1 [phenelzine]
inactive: 1 nM 1.22% | 8.33 nM -0.85% | 100 nM -0.27% | 833.33 nM -0.81% | 10000 nM 3%

O=C(Nc1cccnn1)N1CCC(=Cc2cccc(Oc3ccc(C(F)(F)F)cn3)c2)CC1
inactive: 1 nM 0.89% | 8.33 nM 1.24% | 100 nM -0.76% | 833.33 nM -0.98% | 10000 nM -3.19%

FC(F)(F)c1cc(NC(=S)Nc2ccc(Br)cc2-c2nnn[nH]2)cc(C(F)(F)F)c1
inactive: 1 nM -3.42% | 8.33 nM -1.08% | 100 nM -1.11% | 833.33 nM 3.36% | 10000 nM 0.52%
